HIF-2a inh: HIF-2a inhibition; inhibition, % at 18.8 µM; 360,000 compounds, 0.72% hits; 786-0 RCC cells HIF-2a reporter, luciferase luminescence, overnight;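 active = inhibition of the luminescence signal of 40% or more relative to plate controls, in a single-dose primary screen at 18.75 µM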
Peg3 prom inh: reduces Peg3 promoter-driven luciferase expression in HeLa | HeLa PEG-Prom luciferase reporter, luminescence, overnight | inhibition, % at 20 µM | 360,000 compounds, 1.7% hits;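 active = inhibition of at least 50% at 20 µM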
KKLEB tox: reduces viability of KKLEB cystic fibrosis airway cells; KKLEB CF airway cells viability, ATPlite luminescence, overnight; stronger effect = lower value; cells stimulated with P. aeruginosa culture filtrate; activity change (cytotoxicity), % at 5 µM; 360,000 compounds, 0.36% hits; AID 602141;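 active = corrected activity change at or below -50% at 5 µM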
Shn3 inh set2: Schnurri-3 reporter inhibition in Clone20 osteoblasts | inhibition, % at 12.5 µM | 360,000 compounds, 0.52% hits | Clone20 osteoblast Shn3 3'UTR firefly luciferase, 24 h;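 active = mean inhibition of at least 75% with every replicate also reaching 75%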
CF NFkB block: blocks PAF-induced NF-kB reporter in cystic fibrosis cells | KKLEB NF-kB-GFP reporter, GFP fluorescence overnight | inhibition, % at 5 µM | AID 588850 | 360,000 compounds, 0.86% hits;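 active = at least 50% inhibition at 5 µM, scaled per plate between neutral and stimulator controls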;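 note: PAF is a Pseudomonas aeruginosa culture filtrate used as stimulus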
MITF TRPM1 inh: MITF TRPM1 promoter inhibition in SK-MEL-5 cells; inhibition, % at 12.5 µM; 330,000 compounds, 0.83% hits; SK-MEL-5 TRPM1 promoter luciferase, 24 h;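 active = mean inhibition across replicates of 60% or more, whatever share of single replicates reaches that level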
Each line names hits and unclear results; the compound was inactive in the other large screens. Hits are enriched below; roughly 2.8% of the tested compounds scored in any of these assays.

CC1=CC(C)(C)N2C(=O)C(=Nc3ccc(O)cc3)c3cccc1c32	MITF TRPM1 inh 77.6
C[C@@H]1CCCCCCCCC(=O)OCCN[C@H](C)CCCCCCCCC(=O)OCCN[C@H](C)CCCCCCCCC(=O)OCCN1	MITF TRPM1 inh 64
Cc1ccc(O)c(Cc2cc(C)cc(Cc3cc(C)ccc3O)c2O)c1	Peg3 prom inh 56 (no result: MITF TRPM1 inh)
CCN1CCN(CCNC(=O)c2ccc3c(c2)N(Cc2ccc(F)cc2)C(=O)/C(=C/c2ccccc2)S3)CC1	Peg3 prom inh 103.0, MITF TRPM1 inh 91.7
CCC(C)NS(=O)(=O)c1ccc(NC(=O)C(Sc2ccccc2)c2ccccc2)cc1 (stereo not given)	none
CCN1CCN(c2ccc(Nc3ccnc4ccccc34)cc2)CC1	Peg3 prom inh 61, MITF TRPM1 inh 64
CCCCN(CC)CCCNC(=O)c1cc2c(=O)n(CC)c3ccccc3c2s1	Peg3 prom inh 89.0, MITF TRPM1 inh 69.2
N#Cc1c(NC(=O)c2ccc([N+](=O)[O-])o2)sc2c1CCC2	none
COc1cc(NC(=O)c2ccccc2)c(C)cc1NC(=O)CC(CC(=O)O)c1ccccc1 (stereo not given)	none
C=C[C@]1(C)C=C2C(=O)[C@@]3(O)OC(=O)[C@@]4(CCCC(C)(C)[C@H]34)[C@@]2(O)CC1	HIF-2a inh 97, Peg3 prom inh 99, KKLEB tox -99, Shn3 inh set2 95, CF NFkB block 88 (no result: MITF TRPM1 inh)
CC(=O)Nc1ccc(S(=O)(=O)Nc2cccc3cccnc23)cc1	none
Clc1cccc2c1Sc1ccccc1CC2N1CCNCC1 (stereo not given)	Peg3 prom inh 108
O=C(CCN1C(=O)/C(=C\c2ccccc2F)SC1=S)N1CCCCC1	Peg3 prom inh 104, CF NFkB block 96
Oc1ccc(N=Nc2cccc(C(F)(F)F)c2)cc1C=Nc1ccc(N2CCOCC2)cc1	CF NFkB block 78
O=C1C2CC=CCC2C(=O)N1Cc1ccccc1 (stereo not given)	none
CCc1ccc(NC(=S)NC2CCN(Cc3ccccc3)CC2)cc1	none
Cc1ncc(CO)c2c1Oc1nc(-c3ccccc3)nc(SCC(=O)Nc3cccc(O)c3)c1C2	Peg3 prom inh 64
O=C(COC(=O)c1ccc(S(=O)(=O)N2CCOCC2)cc1)Nc1ccccc1OC(F)F	none
Cc1cc(Oc2ccccc2)nc(-c2ccccc2)n1	none
O=C(CCCN1C(=O)/C(=C\c2cccs2)SC1=S)Nc1cc([N+](=O)[O-])ccc1O	CF NFkB block 53.0
CCn1c(/C=C/c2ccccc2)nc2ccccc21	KKLEB tox -53
Nc1cccc2c1C(=O)N(C(=O)c1ccco1)C2=O	none
CC12CCC(=O)C=C1CCC1C2C(O)CC2(C)C1CCC2(O)C(=O)COC(=O)COCC(=O)O (stereo not given)	CF NFkB block 70
COC(=O)C1=C(C)N(Cc2ccccc2)C(=NCc2ccc(OC)cc2)N[C@H]1c1ccccc1	Peg3 prom inh 69
CN(C)CCCN(C(=O)CCc1ccccc1)c1nc2ccc(Br)cc2s1	Peg3 prom inh 106, MITF TRPM1 inh 87
O=C(O)c1cccc(NC(=S)NC(NC(=O)c2cccc([N+](=O)[O-])c2)C(Cl)(Cl)Cl)c1 (stereo not given)	none
COc1ccc(C(NC(C)=O)c2cc(Cl)c3cccnc3c2O)cc1OC (stereo not given)	Shn3 inh set2 88.7
O=S(=O)(Nc1cccc2cccnc12)c1ccc(S(=O)(=O)N2CCCC2)cc1	Peg3 prom inh 50
Cc1ccc(NC(=O)C2CCN(S(=O)(=O)c3ccc4c(c3)NC(=O)C(C)S4)CC2)cc1Cl (stereo not given)	Shn3 inh set2 89
Clc1ccc(-c2cccs2)nn1	none
CCOc1cc(CNC2CCCC2)cc(Cl)c1OCc1ccccc1	Peg3 prom inh 57
COc1ccc(-[n+]2c(C)cc(/C=C3\Sc4ccccc4N3C)cc2C)cc1	HIF-2a inh 53, Peg3 prom inh 115, Shn3 inh set2 88, MITF TRPM1 inh 101
Cc1cc([N+](=O)[O-])nn1Cc1ccc(C(=O)N/N=C/c2ccc(O)cc2O)cc1	Peg3 prom inh 56
CC(C)[C@H](NC(=O)[C@@H]1Cc2ccccc2CN1C(=O)OC(C)(C)C)C(=O)NCc1ccco1	none
CCCOc1ccc(/C=N/NC(=O)CN2CCCCC2)cc1OCC	none
Cc1ccc(CNC(=O)c2ccc(N3CCC4(CC3)CC(c3ccccc3)=NO4)c(NC(=O)c3ccc(Cl)c([N+](=O)[O-])c3)c2)cc1	none
C=CCn1c(O)c(C2=c3ccccc3=NC2=O)sc1=Nc1ccc(O)cc1	Peg3 prom inh 63
NC(=O)C1CCN(C(=O)Nc2csc3ccccc23)CC1	none (no result: MITF TRPM1 inh)
CN(C)CC/C=C1\c2ccccc2Sc2cc(F)c(Cl)cc21	Peg3 prom inh 62
Cc1cc(C)c(O)c(-c2cc(C(=O)Nc3ccc(S(=O)(=O)N4CCOCC4)cc3)[nH]n2)c1	Peg3 prom inh 59, Shn3 inh set2 91
CN(C)c1ccc(/C=C/c2cccc[n+]2[O-])cc1	none
COc1ccc(C(C(=O)NC2CCCCC2)N(C(=O)c2cccs2)c2ccc3c(c2)OCO3)cc1 (stereo not given)	KKLEB tox -70
CCOc1ccc(NC(=O)CCC(=O)NNC(=O)COc2ccccc2C)cc1	none
O=C(NC1CCCCC1)c1cc2c(cc1Cl)N1CCCCCC1=NS2(=O)=O	none
CC(C)C[C@@H](CO)N1CCN(Cc2cccc(C#N)c2)CCC1=O	none
COc1ccc(C(=O)N=c2nc3ccccn3s2)cc1	HIF-2a inh 46
Cc1cc(C)c2nc(N3CCC(C(=O)NCCCN4CC(C)CC(C)C4)CC3)sc2c1 (stereo not given)	Peg3 prom inh 104.2, MITF TRPM1 inh 83.2
CC1(Oc2ccccc2-c2ccno2)CCN(Cc2csc3ccccc23)C1 (stereo not given)	none (no result: MITF TRPM1 inh)
C[C@H](CO)N1C[C@H](C)[C@@H](CN(C)Cc2ccc(-c3ccccc3)cc2)Oc2c(NC(=O)Nc3ccc4c(c3)OCO4)cccc2C1=O	Peg3 prom inh 94.0
COc1ccc(/C=C2\SC(=Nc3ccccc3OC)NC2=O)cc1	CF NFkB block 56
COc1ccccc1-c1nnc2sc(-c3ccc(N(C)C)cc3)nn12	CF NFkB block 53
CCN1CCc2nc3ccccc3c(C(=O)Nc3ccc(NC(C)=O)cc3)c2C1	none
Cc1ccc(S(=O)(=O)CCC(=O)OCC(=O)Nc2ccc(N3CCOCC3)cc2)cc1	none
Nc1nc(Cl)nc(N(c2ccccc2)c2ccccc2)n1	none
CC(NCCCSc1ccccc1)C(O)c1ccc(O)cc1 (stereo not given)	none (no result: MITF TRPM1 inh)
CCCCn1c(=O)c(CCC(=O)OCC(=O)NCc2ccc(OC)c(OC)c2)nc2ccccc21	none
CCOC(=O)C1(CC)Oc2ccccc2C(c2ccc(OC)cc2)=C1C(=O)OC (stereo not given)	none
CCNC(=O)n1cc(-n2cncn2)c(-c2ccc(Cl)cc2)n1	none
O=C(O)c1ccc(-c2nc3ccccc3s2)o1	none

Screens: PubChem BioAssay, several laboratories
